Assay [1] in a line: qHTS assay to identify small molecule antagonists of the thyroid receptor (TR) signaling pathway - cell viability counter screen (AID 743064). Further: nearly all actives have a fitted effect of over 50% in size. Further: potency means the concentration at half of the fitted maximal effect. Summed up:
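Plate GH3.TRE-Luc cells; incubate 4 h at 37 °C; add compound, then T3 to 1 nM final; incubate 23.5 h; add CellTiter-Fluor; incubate 30 min at 37 °C, 5% CO2; read fluorescence.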

A short description of assay [2]: qHTS assay to identify small molecule antagonists of the thyroid receptor (TR) signaling pathway (AID 743065). Further: nearly all actives have a fitted effect of over 55% in size. Further: potency means the concentration at half of the fitted maximal effect. Summed up:
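GH3.TRE-Luc rat pituitary cells (two TREs driving luciferase) were dosed with compound, then stimulated with 1 nM T3 (final) for 23.5 h at 37 C. ONE-Glo luminescence was the read-out, with CellTiter-Fluor fluorescence as the cytotoxicity counter-screen.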
(qHTS replaces the single test concentration by a dilution series.)

Assay [3] concerns thyroid hormone receptor (rat, GH3 cells). Nature of the assay: qHTS assay to identify small molecule agonists of the thyroid receptor (TR) signaling pathway (AID 743066; calls by dose curve; further: potency means the concentration at half of the fitted maximal effect).
Assay [4] addresses Estrogen receptor (Homo sapiens) (UniProt P03372). In words: qHTS assay to identify small molecule antagonists of the estrogen receptor alpha (ER-alpha) signaling pathway (AID 743069; active means well fitted curve in the direction sought with a large enough effect in the signal ratio in the repeat runs, not every such curve was filed as active; inconclusive means weak or mixed curves, or effect the other way; inactive means no such curve, though single readings can be large or run the other way; the % refers to the signal ratio). Summed up: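 HEK293 ER-alpha-UAS-bla GripTite cells, held overnight in 2% charcoal-stripped FBS, 5,000 cells/well, preincubated 4 h, then compound plus 17beta-estradiol for 18 h at 37C. Beta-lactamase read by LiveBLAzer B/G FRET substrate, 2 h at room temperature.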

Assay [5] can be described thus: qHTS assay to identify small molecule antagonists of the estrogen receptor alpha (ER-alpha) signaling pathway - cell viability counter screen (AID 743074; calls by dose curve;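 further: HEK293 cells carrying ER-alpha-UAS-bla reporter stimulated with 17beta-estradiol; nearly all actives have a fitted effect of over 45% in size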; further: potency means the concentration at half of the fitted maximal effect).
In assay [6] the target is Estrogen receptor (Homo sapiens) (UniProt P03372). Nature of the assay: qHTS assay to identify small molecule agonists of the estrogen receptor alpha (ER-alpha) signaling pathway (AID 743075; calls by dose curve; further: potency means the concentration at half of the fitted maximal effect).
Chain of Estrogen receptor (Homo sapiens) (P03372 whole entry, looked up): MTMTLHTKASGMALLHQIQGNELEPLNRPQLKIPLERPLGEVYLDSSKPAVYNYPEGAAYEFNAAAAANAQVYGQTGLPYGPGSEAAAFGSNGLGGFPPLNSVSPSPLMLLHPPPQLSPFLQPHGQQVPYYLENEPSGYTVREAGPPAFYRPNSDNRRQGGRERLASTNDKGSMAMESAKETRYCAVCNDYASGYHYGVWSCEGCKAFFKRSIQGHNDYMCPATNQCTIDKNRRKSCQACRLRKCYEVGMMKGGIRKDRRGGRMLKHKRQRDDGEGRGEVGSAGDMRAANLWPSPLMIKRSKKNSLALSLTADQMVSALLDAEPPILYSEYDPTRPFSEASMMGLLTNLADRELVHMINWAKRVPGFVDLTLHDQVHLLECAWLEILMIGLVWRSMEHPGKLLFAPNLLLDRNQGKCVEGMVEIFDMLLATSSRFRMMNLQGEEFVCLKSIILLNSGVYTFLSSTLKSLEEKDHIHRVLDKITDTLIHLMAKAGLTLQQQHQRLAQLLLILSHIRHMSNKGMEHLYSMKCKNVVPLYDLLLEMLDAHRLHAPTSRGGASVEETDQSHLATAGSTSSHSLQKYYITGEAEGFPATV
The target is the same in assay [7]. Nature of the assay: qHTS assay to identify small molecule agonists of the estrogen receptor alpha (ER-alpha) signaling pathway using the BG1 cell line (AID 743079). Further: nearly all actives have a fitted effect of over 20% in size. Further: potency means the concentration at half of the fitted maximal effect.
Assay [8] can be described thus: qHTS assay to identify small molecule antagonists of the estrogen receptor alpha (ER-alpha) signaling pathway using the BG1 cell line - cell viability counter screen (AID 743081).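 Further: compound given together with 17beta-estradiol as the ER stimulus; nearly all actives have a fitted effect of over 45% in size.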 Further: potency means the concentration at half of the fitted maximal effect.
Assay [9] concerns the target Aromatase (Homo sapiens) (UniProt P11511). Nature of the assay: qHTS assay to identify aromatase inhibitors (AID 743083). Further: series mostly up to about 70 µM; nearly all actives have a fitted effect of over 55% in size.
A short description of assay [10]: qHTS assay to identify small molecule antagonists of the estrogen receptor alpha (ER-alpha) signaling pathway using the BG1 cell line (AID 743080; calls by dose curve;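 further: BG1 cells stimulated with 17beta-estradiol alongside compound; series mostly up to about 70 µM; nearly all actives have a fitted effect of over 25% in size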). The gist of the method: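 BG1-Luc-4E2 cells (endogenous full-length ER-alpha, 4xERE luciferase) hormone-starved 5 days in charcoal-stripped FBS, plated 4,000/well for 24 h, then compound plus 17beta-estradiol for 21.5 h at 37 C; ONE-Glo luminescence read.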

Several values for one entry are separate records, joined by “and”; a condition that tells them apart may be missing. Equal values may be shown once. Some structures have more than one record in an assay (separate samples or runs), and their calls can disagree. Activity calls are given as the source filed them. Unless noted, the call rests on the fitted dose curve; in most records, active means well fitted curve in the direction sought with a large enough effect in the repeat runs; inconclusive means weak or mixed curves; inactive means no such curve, though single readings can be large; an effect the other way counts as inactive or inconclusive.

Results on 42 compounds are retold here after PubChem BioAssay (Tox21).

Chain of Aromatase (Homo sapiens) (P11511 whole entry, looked up): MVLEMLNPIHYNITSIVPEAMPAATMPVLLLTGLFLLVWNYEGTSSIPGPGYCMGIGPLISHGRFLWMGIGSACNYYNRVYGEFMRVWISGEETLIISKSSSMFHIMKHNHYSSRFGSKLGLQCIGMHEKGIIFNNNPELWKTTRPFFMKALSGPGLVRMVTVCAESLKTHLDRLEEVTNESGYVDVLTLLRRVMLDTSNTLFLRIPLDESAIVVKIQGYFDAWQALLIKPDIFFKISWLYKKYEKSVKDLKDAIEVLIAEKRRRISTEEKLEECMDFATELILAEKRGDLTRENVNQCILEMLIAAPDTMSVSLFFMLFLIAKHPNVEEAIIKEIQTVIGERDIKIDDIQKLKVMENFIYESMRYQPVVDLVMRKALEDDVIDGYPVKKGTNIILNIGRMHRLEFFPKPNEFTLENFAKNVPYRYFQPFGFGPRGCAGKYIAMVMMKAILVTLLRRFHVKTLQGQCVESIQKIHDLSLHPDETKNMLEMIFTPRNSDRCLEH

Turning to `Cc1noc(NS(=O)(=O)c2ccc(N)cc2)c1C`, the Potency entry in assay [1], in [2], in assay [3], in [4], in [5] and in assay [6] was “inactive” throughout. Moreover, the Potency result in assay [8] and in assay [9] was “inactive” throughout. Moreover, in assay [7], the Potency is 29.8 µM (active) and inactive.
In the case of `CC(=O)NS(=O)(=O)c1ccc(N)cc1`, the Potency entry in assay [1], in assay [2], in [3], in [4], in assay [5] and in assay [6] was “inactive” throughout. The Potency entry in [7], in assay [10], in assay [8] and in assay [9] was “inactive” in each case.
Turning to `CCCNC(=O)NS(=O)(=O)c1ccc(Cl)cc1`, the Potency entry in [1], in assay [2], in assay [3], in [4], in [5] and in assay [6] was “inactive” each time. For the same compound, the Potency entry in [7], in assay [8] and in assay [9] was “inactive” each time.
Turning to `CC1(C)[C@@H]2CC[C@@]1(C)C(=O)C2`, the Potency entry in assay [1], in assay [2], in assay [3], in assay [4], in [5] and in assay [6] was “inactive” each time. The Potency entry in assay [7], in assay [8] and in [9] was “inactive” each time.
`O=C(O)CCC(=O)O`: the Potency entry in [1], in [2], in [3], in assay [4], in assay [5] and in [6] was “inactive” throughout. Moreover, the Potency entry in [7], in assay [8] and in [9] was “inactive” each time.
For `Cn1c(=O)c2[nH]cnc2n(C)c1=O`, the Potency result in [1], in assay [2], in [4], in assay [5], in [6] and in [7] was “inactive” throughout. Further, the Potency entry in [8] and in assay [9] was “inactive” throughout. Further, the Potency entry in assay [3] is “inactive and 30.6 µM (active)”.
Regarding `C/C=C/c1ccc(OC)cc1`, the Potency result in assay [1], in assay [2], in assay [3], in assay [5], in assay [8] and in assay [9] was “inactive” in each case.
For `C[C@]12C=CC(=O)C=C1CC[C@@H]1[C@@H]2[C@@H](O)C[C@@]2(C)[C@H]1CC[C@]2(O)C(=O)CO`, the Potency entry in assay [1], in assay [2], in assay [3], in [5], in assay [6] and in assay [7] was “inactive” throughout. For the same compound, the Potency result in assay [8] and in assay [9] was “inactive” each time.
For the compound `O=C(O)CCCCCCCC(=O)O`, the Potency result in assay [1], in [2], in assay [3], in assay [5], in assay [8] and in [9] was “inactive” each time.
Regarding `O=C(c1ccccc1)C(O)c1ccccc1` (stereo unspecified), the Potency result in [1], in assay [2], in assay [3], in assay [5], in assay [8] and in assay [9] was “inactive” throughout.
On to `O=C(C1CCCCC1)N1CC(=O)N2CCc3ccccc3C2C1` (stereo unspecified), for which the Potency result in assay [1], in assay [2], in assay [3], in [5], in [8] and in assay [9] was “inactive” each time.
Turning to `COc1c2occc2cc2ccc(=O)oc12`, the Potency result in [5] is “inactive and 1.74 µM (active)”. Further, in assay [8], the Potency result is “inactive”.
Regarding `CC(C)[C@@H]1CC[C@@H](C)C[C@H]1O`, the Potency result in [1], in assay [2], in assay [3], in assay [5], in [8] and in assay [9] was “inactive” in each case.
In the case of `c1ccc2[nH]ccc2c1`, the Potency entry in [1], in assay [2], in assay [3], in assay [5], in [8] and in [9] was “inactive” throughout.
As to `NC(=O)c1cnccn1`, the Potency result in assay [1], in assay [4], in [5], in assay [6], in [7] and in assay [8] was “inactive” in each case. In assay [9], the Potency result is “inactive”.
In the case of `O=S(=O)(O)NC1CCCCC1`, the Potency entry in assay [1], in [2], in assay [3], in assay [5], in assay [8] and in assay [9] was “inactive” throughout.
On to `CNC[C@H](O)c1cccc(O)c1`, for which the Potency result in assay [1], in [2], in assay [3], in assay [8] and in [9] was “inactive” in each case. Further, the Potency result in assay [5] was “inactive and 3.89 µM (active)”.
`O=S(=O)(O)c1ccc2cc(O)ccc2c1`: the Potency entry in assay [1], in assay [2], in assay [3], in assay [5], in assay [8] and in assay [9] was “inactive” in each case.
For the compound `Nc1ccc(O)c(C(=O)O)c1`, the Potency entry in assay [1], in assay [4], in [5], in [6], in assay [8] and in assay [9] was “inactive” in each case. Moreover, the Potency entry in [7] is “inactive and 68.6 µM (active)”.
As to `NC(=O)NC1NC(=O)NC1=O` (stereo unspecified), the Potency entry in [1], in assay [2], in assay [3], in assay [5], in [8] and in assay [9] was “inactive” each time.
For the compound `CCCCOC(=O)CC(CC(=O)OCCCC)(OC(C)=O)C(=O)OCCCC`, the Potency entry in assay [1], in [3], in [5], in [8] and in assay [9] was “inactive” each time.
`Cc1ccccc1C(OCCN(C)C)c1ccccc1` (stereo unspecified): in assay [2], the Potency is 21.1 µM (active) and 27.3 µM (active). In addition, the Potency entry in [3], in assay [4], in assay [5], in [6], in [7] and in assay [8] was “inactive” in each case. The Potency entry in assay [9] was “inactive”.
In the case of `CC(=O)OCC(COC(C)=O)OC(C)=O`, the Potency result in assay [1], in [2], in assay [3], in assay [5], in [8] and in assay [9] was “inactive” throughout.
Take `CCCCCCCCCCCCCCCC(=O)O`: the Potency entry in [1], in [2], in [3], in [5], in assay [8] and in assay [9] was “inactive” each time.
Take `O=C(O)c1cccnc1`: the Potency entry in [1], in assay [2], in [3], in assay [5], in assay [8] and in assay [9] was “inactive” each time.
For the compound `O=C(c1ccccc1)c1ccccc1`, the Potency entry in assay [1], in assay [5], in assay [8] and in [9] was “inactive” each time.
Take `Cc1ccc(O)cc1`: the Potency result in assay [1], in [2], in [3], in [5], in assay [8] and in [9] was “inactive” throughout.
In the case of `Nc1ccc(S(=O)(=O)Nc2nccs2)cc1`, the Potency entry in [1], in assay [4], in assay [5], in assay [6], in assay [7] and in assay [8] was “inactive” throughout. Moreover, in assay [9], the Potency entry was “inactive”.
For the compound `Nc1ccc(S(=O)(=O)c2ccc(N)cc2)cc1`, the Potency entry in [2], in assay [3], in [4], in assay [5], in [6] and in assay [7] was “inactive” throughout. For the same compound, the Potency result in assay [8] and in assay [9] was “inactive” throughout.
As for `O=C(O)c1cccc([N+](=O)[O-])c1`, the Potency entry in [1], in [2], in [3], in [5], in assay [8] and in [9] was “inactive” throughout.
As for `Oc1ccc(/C=C/c2cc(O)cc(O)c2)cc1`, the Potency result in assay [1] was “inactive and 27.6 µM (active) and 27.3 µM (active)”; in assay [6], 6.44 µM [inconclusive] (active) and 8.8 nM [inconclusive] (active) and 19.5 µM [inconclusive] (active); in assay [7], 7.17 µM (active) and 15.5 µM (active) and 9.69 µM (active). The Potency result in [3], in assay [5] and in assay [8] was “inactive” each time.
For `C1N2CN3CN1CN(C2)C3`, the Potency result in assay [1], in [2], in assay [3], in assay [5], in [8] and in [9] was “inactive” each time.
In the case of `CCC1(c2ccccc2)C(=O)NCNC1=O`, the Potency result in assay [1], in assay [2], in assay [3], in assay [5], in [8] and in assay [9] was “inactive” each time.
For `Nc1ccc(C(=O)O)cc1`, the Potency entry in assay [4], in assay [5], in [6], in assay [7], in assay [8] and in assay [9] was “inactive” in each case.
As for `O=C1NC(=O)c2ccccc21`, the Potency result in assay [1], in assay [2], in assay [3], in [5], in [8] and in assay [9] was “inactive” throughout.
With `CC(O)CN(CCN(CC(C)O)CC(C)O)CC(C)O` (stereo unspecified), the Potency result in assay [1], in [5], in assay [8] and in [9] was “inactive” each time.
As to `CCCN(CCC)S(=O)(=O)c1ccc(C(=O)O)cc1`, the Potency result in [1], in [2], in assay [3], in assay [5], in assay [8] and in [9] was “inactive” in each case.
As for `O=NO`, the Potency entry in assay [1], in [2], in assay [3], in assay [5], in assay [8] and in assay [9] was “inactive” in each case.
On to `CCOc1ccc(NC(=O)CC(C)O)cc1` (stereo unspecified), for which the Potency entry in assay [1], in assay [2], in assay [3], in [5], in assay [8] and in [9] was “inactive” throughout.
For the compound `O=C(O)c1cc(N=Nc2ccc(S(=O)(=O)Nc3ccccn3)cc2)ccc1O`, the Potency entry in assay [5] and in assay [9] was “inactive” in each case. Moreover, the Potency in [8] is 34.5 µM (active).
Take `OCCc1ccccc1`: the Potency result in [1], in assay [2], in assay [3], in [5], in [8] and in [9] was “inactive” each time.
As for `O=C(O)C(=O)O`, the Potency result in assay [1], in assay [5], in assay [8] and in assay [9] was “inactive” in each case.
